For 7 compounds, Potency and viability (% of DMSO) results are on record in PubChem BioAssay (NCATS).

Molecules are shown by their SMILES. Inconclusive results are not listed. Calls of active or inactive are those of the source. The call rests on the fitted dose curve; in most records, active means well fitted cell-killing curve with a large enough effect; inconclusive means small, poorly fitted or top-dose-only effect, or effect the other way; inactive means no such curve, though single readings can be large or run the other way.
Potency means the concentration at half of the fitted maximal effect.

This assay in a line: Quantitative High-Throughput drug screen in 47 multiple myeloma cell lines against the NCATS MIPE library collection: Karpas417_ECACC cell viability assay (AID 1918961). Particulars: Karpas417 myeloma viability, CellTiter-Glo ATP luminescence, 48 h; viability (% of DMSO): at 45.8 µM (top of the series). The method, boiled down: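 We plated 500 myeloma cells per well, pinned in MIPE 4.0 compounds, and incubated for 48 hours at 37C. ATP was then quantified with CellTiter-Glo, with DMSO and media-only wells defining 100% and 0%.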
For `Cc1ccc2c(c1)c1c(n2CCc2ccc(C)nc2)CCN(C)C1`, the Potency entry is “inactive”.

Consider `CC(=O)Nc1cccc(-n2c(=O)n(C3CC3)c(=O)c3c(Nc4ccc(I)cc4F)n(C)c(=O)c(C)c32)c1`, for which the Potency is 66.2 nM (active).

Take `C[C@@H](NC(=O)c1ncnc(N)c1Cl)c1ncc(C(=O)Nc2cc(C(F)(F)F)c(Cl)cn2)s1`: the Potency is 2960 nM (active).

Turning to `CN(C)CCOc1cc(-c2cn[nH]c2)ccc1NC(=O)C1COc2ccccc2O1` (configuration not stated), the viability (% of DMSO) is 64.1% (active).

For `CS(=O)(=O)c1ccc(C2=C(c3ccccc3)C(=O)OC2)cc1`, the Potency entry is “inactive”.

Consider `COc1nccc(-c2c(-c3ccc(F)cc3)ncn2C2CCC(O)CC2)n1` (configuration not stated), for which the Potency is 4690 nM (active).

`CC1(COc2ccc3c(c2)ncn3-c2ccc3cccc(N4CCC(N)CC4)c3n2)COC1`: the Potency was 1180 nM (active).
